# In paper PMC4081100, “A DNA-binding-site landscape and regulatory network analysis for NAC transcription factors in Arabidopsis thaliana”:
# Target: T1, GST-VND3 NAC domain (Arabidopsis thaliana, UniProt Q9FH59 12-162)
# T1 sequence: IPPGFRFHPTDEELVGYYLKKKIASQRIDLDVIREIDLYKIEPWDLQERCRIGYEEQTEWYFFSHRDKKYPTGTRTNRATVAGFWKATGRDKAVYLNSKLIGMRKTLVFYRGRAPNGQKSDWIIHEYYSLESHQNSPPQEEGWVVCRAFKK
# Test: universal protein binding microarray (PBM); transcription factors of Arabidopsis thaliana; high values mean tight binding
# Conditions: protein: recombinant; tags: GST; chain copies: 2; dsDNA, one strand shown
# Method in brief: (§1)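 GST-tagged NAC-domain, full-length or DNA-binding-domain proteins were induced in cells, with zinc acetate added for zinc-finger proteins. They were purified on glutathione–Sepharose 4B and quantified by A280 or anti-GST western blot. Each was applied at 200 to 500 nM final, in duplicate, to custom all-10-mer Agilent 4 × 180K arrays made double-stranded by primer extension, with gapped and ungapped 8-mers scored. Binding is the normalised enrichment score (E-score).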
row,Sequence,binding signal
1,ACGTCACT,0.355 E-score
2,ACGTTACT,0.259 E-score
3,ATACGAAA,0.296 E-score
4,CCACGCAA,0.354 E-score
5,ATACGCAA,0.435 E-score
6,TAGCGTAA,0.297 E-score
7,TAACGTGA,0.251 E-score
8,CACGTAAA,0.414 E-score
9,ACGCAACA,0.347 E-score
10,GCGTAATA,0.203 E-score
11,AAGTTACC,0.146 E-score
12,GGAAGCAA,0.118 E-score
13,ACACGATA,0.273 E-score
14,AACGTGTA,0.275 E-score
15,CACGGCAA,0.456 E-score
16,GCGTGTAA,0.246 E-score
17,ACGGAAGC,0.385 E-score
18,ACACACGC,0.198 E-score
19,CGAGGAAA,0.155 E-score
20,ACGAGAAA,0.276 E-score

row,Sequence,binding signal
1,ACGTAATC,0.427 E-score
2,AACGTAAT,0.359 E-score
3,CACGTTAA,0.184 E-score
4,GTGACGTA,0.365 E-score
5,CTTAAGTA,0.218 E-score
6,AATGCCGT,0.407 E-score
7,CACGCAAA,0.396 E-score
8,CTACGTAA,0.378 E-score
9,GCAAGTAA,0.231 E-score
10,GAACACGC,0.138 E-score
11,CTAAGTAA,0.238 E-score
12,CACGAAAC,0.326 E-score
13,AACACGCC,0.1 E-score
14,ATTCCGTG,0.386 E-score
15,ATACGTAA,0.462 E-score
16,CACGTAAG,0.447 E-score
17,TACACGCA,0.404 E-score
18,TACGTTAA,0.249 E-score
19,GTACGTTA,0.253 E-score

# Target: T2, GST-VND7 NAC domain (Arabidopsis thaliana, UniProt Q9C8W9 9-158)
# T2 sequence: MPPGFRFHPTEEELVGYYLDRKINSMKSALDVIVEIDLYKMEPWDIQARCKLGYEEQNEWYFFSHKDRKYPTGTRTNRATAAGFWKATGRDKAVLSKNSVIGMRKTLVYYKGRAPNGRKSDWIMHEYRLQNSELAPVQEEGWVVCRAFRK
# Test: as above
# Conditions: protein: recombinant; tags: GST; chain copies: 2; dsDNA, one strand shown
# Method in brief: as §1
row,Sequence,binding signal
1,ACGTCACT,0.328 E-score
2,ACGTTACT,0.326 E-score
3,ATACGAAA,0.205 E-score
4,CCACGCAA,0.337 E-score
5,ATACGCAA,0.433 E-score
6,TAGCGTAA,0.347 E-score
7,TAACGTGA,0.0561 E-score
8,CACGTAAA,0.346 E-score
9,ACGCAACA,0.406 E-score
10,GCGTAATA,0.246 E-score
11,AAGTTACC,0.0773 E-score
12,GGAAGCAA,0.0735 E-score
13,ACACGATA,0.248 E-score
14,AACGTGTA,0.0615 E-score
15,CACGGCAA,0.444 E-score
16,GCGTGTAA,0.2 E-score
17,ACGGAAGC,0.266 E-score
18,ACACACGC,0.213 E-score
19,CGAGGAAA,0.173 E-score
20,ACGAGAAA,0.302 E-score

row,Sequence,binding signal
1,ACGTAATC,0.44 E-score
2,AACGTAAT,0.274 E-score
3,CACGTTAA,0.156 E-score
4,GTGACGTA,0.413 E-score
5,CTTAAGTA,0.182 E-score
6,AATGCCGT,0.4 E-score
7,CACGCAAA,0.419 E-score
8,CTACGTAA,0.345 E-score
9,GCAAGTAA,0.232 E-score
10,GAACACGC,0.174 E-score
11,CTAAGTAA,0.209 E-score
12,CACGAAAC,0.246 E-score
13,AACACGCC,0.0653 E-score
14,ATTCCGTG,0.41 E-score
15,ATACGTAA,0.458 E-score
16,CACGTAAG,0.447 E-score
17,TACACGCA,0.385 E-score
18,TACGTTAA,0.173 E-score
19,GTACGTTA,0.148 E-score
